The nature of experiment [1]: binders of probe aFSTL3 on microarray, primary screen, stem cell growth factor project, biochemical, small-molecule microarray, fluorescence 635/667 (AID 1064).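 Note: measures binding of the biotinylated anti-FSTL3 antibody to printed compounds.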 To be noted: higher = more signal.
Experiment [2] in a line: binders from COS7 lysate, DM2A8 probe, primary screen, torsin A project, cell lysate, small-molecule microarray, fluorescence 635/667 (AID 1065). To be noted: higher = more signal, COS7 lysate expressing mutant human TOR1A.
The nature of experiment [3]: binders of probe aFGF2 on microarray, primary screen, stem cell growth factor project, biochemical, small-molecule microarray, fluorescence 635/667 (AID 1067).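 Note: measures binding of biotinylated aFGF2 protein to printed compounds on slides; z-score merges feature fluorescence and signal-to-noise across triplicate slides.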 As to conditions: higher = more signal.
Experiment [4] can be described thus: binders of probe aFGF10 on microarray, primary screen, stem cell growth factor project, biochemical, small-molecule microarray, fluorescence 635/667 (AID 1071).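 Note: score merges 667 nm spot intensity and signal to noise from triplicate slides.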 As to conditions: higher = more signal.
Experiment [5] addresses Neurogenic locus notch homolog protein 2 (Homo sapiens) (UniProt Q04721). Kind of experiment: Notch2 binders on small-molecule microarrays, primary screen, biochemical, small-molecule microarray, 635 nm fluorescence, stem cell growth factors (AID 1073). To be noted: Notch2 binding, higher = more signal.
Experiment [6] concerns the target Pro-neuregulin-1, membrane-bound isoform (Homo sapiens) (UniProt Q02297). The experiment can be described thus: NRG1 binders on small-molecule microarrays, primary screen, psychiatric disease protein project, biochemical, small-molecule microarray, fluorescence 635/667 (AID 1075).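 Note: score combines 667 nm spot fluorescence with signal to noise.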 To be noted: NRG1 binding, 635 nm fluorescence, higher = more signal.
Experiment [7] concerns Neuregulin-1 EGF-like domain. Kind of experiment: binders of neuregulin-1 EGF-like domain, primary screen, biochemical, small-molecule microarray, 635 nm fluorescence (AID 1081).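 Note: binding of the protein to compounds printed on small-molecule microarray slides.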 To be noted: small-molecule microarray binding, higher = more signal.
Experiment [8] can be described thus: FRG1 promoter luciferase signal modulators, primary screen, FRG1 inhibition for FSHD, cell-based, C2C12 myotubes, firefly/Renilla luciferase, luminescence (AID 1084). As to conditions: higher = more signal, called active from +8 up or from −8 down.
Experiment [9] can be described thus: binders of probe aFST on microarray, primary screen, stem cell growth factor project, biochemical, small-molecule microarray, fluorescence 635/667 (AID 1086).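 Note: score merges 667 nm fluorescence with signal-to-noise of each printed compound spot.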 As to conditions: higher = more signal.
The nature of experiment [10]: binders of probe aHhip on microarray, primary screen, stem cell growth factor project, biochemical, small-molecule microarray, fluorescence 635/667 (AID 1087).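 Note: score merges spot fluorescence at 667nm with spot signal to noise ratio.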 As to conditions: higher = more signal.
The test system of experiment [11] is PRMT1 (protein arginine N-methyltransferase 1). The experiment can be described thus: PRMT1 binders on small-molecule microarrays, primary screen, biochemical, small-molecule microarray, 635 nm fluorescence (AID 1088).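 Note: binding of Prmt1 protein to compounds spotted on small-molecule microarray slides.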 As to conditions: small-molecule microarray binding, higher = more signal.
Experiment [12] can be described thus: yeast growth modulation, basal conditions, primary screen, YJM789 clinical isolate, OD600, 24 h (AID 1089).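 Note: growth of clinical yeast isolate S. cerevisiae YJM 789 seeded 1000 cells per well; test concentration not given here.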 To be noted: S. cerevisiae YJM789 growth, higher = more signal, called active from +8 up or from −8 down.
Experiment [13] is described as follows: fission yeast growth modulation, primary screen, strain 972, OD600, 24 h, no modulator (AID 1090).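 Note: basal condition with compound alone and no growth modifier present; test concentration not given here.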 To be noted: S. pombe 972 growth, higher = more signal, called active from +8 up or from −8 down.
Experiment [14] is described as follows: S. cerevisiae growth modulation with rapamycin, primary screen, strain BY4716, OD600, 96 h (AID 1091). Note: test concentration not given here. As to conditions: higher = more signal, called active from +8 up or from −8 down.
For experiment [15], the target named is Torsin-1A-interacting protein 2 (Homo sapiens) (UniProt Q8NFQ8). The experiment can be described thus: LULL1 binders on small-molecule microarray, primary screen, cell lysate, human LULL1 lysate, 635/667 nm fluorescence (AID 1092).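 Note: probe is lysate of COS7 cells overexpressing human LULL1; score merges per-feature 667 nm fluorescence with signal-to-noise.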 To be noted: hLULL1 lysate binding, 635 nm fluorescence, higher = more signal.
Experiment [16] is described as follows: E. coli growth modulation, two-sided OD650, primary screen, E. coli filamentation project, strain DRC41, 24 h (AID 1093).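 Note: MC1000 strain lacking acrAB efflux and sulA so SOS filamentation is blocked; test concentration not given here.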 As to conditions: OD650, 24 h, higher = more signal, called active from +8 up or from −8 down.
Experiment [17] can be described thus: small-molecule microarray binders of probe aLefty2, primary screen, biochemical, biotinylated probe, 635/667 nm fluorescence (AID 1094).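 Note: score merges spot fluorescence near 667 nm with spot signal-to-noise ratio.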 To be noted: higher = more signal.
The subject of experiment [18] is Noggin (protein binding on small-molecule microarray). The experiment can be described thus: Noggin binders on small-molecule microarray, primary screen, biochemical, 635/667 nm fluorescence (AID 1095).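 Note: score merges 667 nm feature fluorescence with signal to noise over triplicate slides.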 As to conditions: 635 nm fluorescence, higher = more signal.
The target of experiment [19] is Neurogenic locus notch homolog protein 3 (Homo sapiens) (UniProt Q9UM47). Kind of experiment: NOTCH3 binders on small-molecule microarray, primary screen, biochemical, 635/667 nm fluorescence (AID 1096). To be noted: NOTCH3 binding, 635 nm fluorescence, higher = more signal.
The nature of experiment [20]: small-molecule microarray binders of probe aEGFR, primary screen, biochemical, biotinylated probe, 635/667 nm fluorescence (AID 1097).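 Note: probe is a biotinylated anti-EGFR antibody binding compounds printed on slides; score combines fluorescence near 667 nm and signal to noise of each spot.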 As to conditions: higher = more signal.

Activity calls are given as the source filed them.

Neurogenic locus notch homolog protein 2 (Homo sapiens), sequence (Q04721 whole entry, looked up, canonical isoform): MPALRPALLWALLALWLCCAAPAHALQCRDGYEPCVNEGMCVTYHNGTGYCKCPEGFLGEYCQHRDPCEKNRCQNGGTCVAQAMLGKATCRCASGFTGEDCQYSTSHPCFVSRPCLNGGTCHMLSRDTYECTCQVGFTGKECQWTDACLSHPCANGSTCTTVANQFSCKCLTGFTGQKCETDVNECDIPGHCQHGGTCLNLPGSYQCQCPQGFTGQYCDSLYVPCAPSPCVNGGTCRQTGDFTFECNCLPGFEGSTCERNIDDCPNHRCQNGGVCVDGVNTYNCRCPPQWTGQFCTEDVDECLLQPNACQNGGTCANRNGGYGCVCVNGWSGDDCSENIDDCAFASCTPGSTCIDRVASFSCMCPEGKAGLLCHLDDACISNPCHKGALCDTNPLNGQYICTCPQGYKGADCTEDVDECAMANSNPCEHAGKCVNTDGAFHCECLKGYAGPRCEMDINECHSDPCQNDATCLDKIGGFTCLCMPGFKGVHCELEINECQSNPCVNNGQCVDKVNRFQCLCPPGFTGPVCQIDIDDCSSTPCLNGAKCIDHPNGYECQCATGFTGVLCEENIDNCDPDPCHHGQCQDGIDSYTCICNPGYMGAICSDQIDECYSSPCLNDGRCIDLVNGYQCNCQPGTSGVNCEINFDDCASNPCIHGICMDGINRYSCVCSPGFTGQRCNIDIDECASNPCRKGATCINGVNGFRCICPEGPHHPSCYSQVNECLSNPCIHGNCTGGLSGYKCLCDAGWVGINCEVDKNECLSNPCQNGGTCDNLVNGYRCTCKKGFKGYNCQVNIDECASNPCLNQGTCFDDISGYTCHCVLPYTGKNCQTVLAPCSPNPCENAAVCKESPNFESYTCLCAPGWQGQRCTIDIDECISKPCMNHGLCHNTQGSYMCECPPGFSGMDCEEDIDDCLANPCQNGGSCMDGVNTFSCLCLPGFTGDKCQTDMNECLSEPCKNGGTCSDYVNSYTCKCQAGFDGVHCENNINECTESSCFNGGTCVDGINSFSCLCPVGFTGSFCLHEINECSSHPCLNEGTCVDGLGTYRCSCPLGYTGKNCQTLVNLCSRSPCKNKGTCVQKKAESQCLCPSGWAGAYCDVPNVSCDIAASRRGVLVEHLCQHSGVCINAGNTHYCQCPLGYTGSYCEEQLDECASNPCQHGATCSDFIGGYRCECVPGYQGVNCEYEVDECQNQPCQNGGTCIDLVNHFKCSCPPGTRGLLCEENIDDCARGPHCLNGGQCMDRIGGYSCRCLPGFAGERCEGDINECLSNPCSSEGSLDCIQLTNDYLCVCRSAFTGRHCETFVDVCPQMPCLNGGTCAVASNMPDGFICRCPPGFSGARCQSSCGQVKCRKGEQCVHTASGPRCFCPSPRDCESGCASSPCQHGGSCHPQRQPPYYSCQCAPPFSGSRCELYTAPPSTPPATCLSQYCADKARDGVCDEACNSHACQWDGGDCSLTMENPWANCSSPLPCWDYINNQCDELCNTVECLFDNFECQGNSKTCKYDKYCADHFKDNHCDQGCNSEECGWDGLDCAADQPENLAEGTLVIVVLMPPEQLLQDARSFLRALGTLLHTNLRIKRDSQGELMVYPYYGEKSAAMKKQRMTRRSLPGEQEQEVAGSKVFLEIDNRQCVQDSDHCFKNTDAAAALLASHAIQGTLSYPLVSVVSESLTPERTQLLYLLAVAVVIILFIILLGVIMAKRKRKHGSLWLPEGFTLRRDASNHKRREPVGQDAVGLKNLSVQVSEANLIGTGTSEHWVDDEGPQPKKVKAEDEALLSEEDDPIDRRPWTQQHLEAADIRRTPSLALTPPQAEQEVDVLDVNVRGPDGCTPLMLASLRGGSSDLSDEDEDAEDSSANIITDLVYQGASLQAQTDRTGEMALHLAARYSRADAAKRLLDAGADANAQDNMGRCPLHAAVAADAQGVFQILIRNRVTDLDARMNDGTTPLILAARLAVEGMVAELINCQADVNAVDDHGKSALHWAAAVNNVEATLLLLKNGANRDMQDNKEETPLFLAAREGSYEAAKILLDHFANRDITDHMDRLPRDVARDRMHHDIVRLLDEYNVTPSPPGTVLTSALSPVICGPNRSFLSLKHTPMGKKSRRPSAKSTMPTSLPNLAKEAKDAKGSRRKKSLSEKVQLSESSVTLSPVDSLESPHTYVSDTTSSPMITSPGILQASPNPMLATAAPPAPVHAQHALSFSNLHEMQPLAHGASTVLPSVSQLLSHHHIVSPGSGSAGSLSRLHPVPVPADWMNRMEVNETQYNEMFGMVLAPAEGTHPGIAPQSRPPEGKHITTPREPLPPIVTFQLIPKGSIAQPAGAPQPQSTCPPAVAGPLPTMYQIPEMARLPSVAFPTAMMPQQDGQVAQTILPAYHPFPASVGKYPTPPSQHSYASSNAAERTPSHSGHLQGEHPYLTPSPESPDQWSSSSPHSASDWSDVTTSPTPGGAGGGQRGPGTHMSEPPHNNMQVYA
Torsin-1A-interacting protein 2 (Homo sapiens), sequence (Q8NFQ8 whole entry, looked up): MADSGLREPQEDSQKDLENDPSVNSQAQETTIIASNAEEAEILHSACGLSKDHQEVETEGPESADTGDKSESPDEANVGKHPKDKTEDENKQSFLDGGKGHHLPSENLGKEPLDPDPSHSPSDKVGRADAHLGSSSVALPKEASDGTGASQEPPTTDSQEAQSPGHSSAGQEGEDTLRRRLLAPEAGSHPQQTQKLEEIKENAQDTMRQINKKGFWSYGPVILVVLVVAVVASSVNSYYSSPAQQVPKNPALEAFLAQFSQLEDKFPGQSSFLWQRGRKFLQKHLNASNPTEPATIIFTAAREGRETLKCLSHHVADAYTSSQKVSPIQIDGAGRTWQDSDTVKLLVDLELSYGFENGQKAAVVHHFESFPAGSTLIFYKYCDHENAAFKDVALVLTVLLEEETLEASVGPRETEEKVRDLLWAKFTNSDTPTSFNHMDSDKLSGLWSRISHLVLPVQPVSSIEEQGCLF
Pro-neuregulin-1, membrane-bound isoform (Homo sapiens), sequence (Q02297 whole entry, looked up, the tested form may be a part, canonical isoform): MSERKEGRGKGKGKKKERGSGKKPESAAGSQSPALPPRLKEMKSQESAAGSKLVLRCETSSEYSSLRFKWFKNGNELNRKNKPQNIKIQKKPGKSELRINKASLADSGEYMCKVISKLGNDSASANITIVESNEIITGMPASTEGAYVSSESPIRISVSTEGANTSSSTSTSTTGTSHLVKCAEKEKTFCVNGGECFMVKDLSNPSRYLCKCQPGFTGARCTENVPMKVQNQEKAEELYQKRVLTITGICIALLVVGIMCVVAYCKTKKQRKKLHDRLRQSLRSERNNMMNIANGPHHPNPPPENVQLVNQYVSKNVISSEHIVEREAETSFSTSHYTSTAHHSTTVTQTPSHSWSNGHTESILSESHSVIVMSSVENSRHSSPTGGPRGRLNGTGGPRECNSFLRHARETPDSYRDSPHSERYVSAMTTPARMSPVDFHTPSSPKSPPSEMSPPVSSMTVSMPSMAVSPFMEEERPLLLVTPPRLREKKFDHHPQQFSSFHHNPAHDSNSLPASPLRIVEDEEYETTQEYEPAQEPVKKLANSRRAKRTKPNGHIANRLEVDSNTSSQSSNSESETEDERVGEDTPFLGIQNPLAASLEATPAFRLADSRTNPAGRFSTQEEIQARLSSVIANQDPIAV

For `COc1cccc(C[C@H]2C[C@@H](CO[Si](C(C)C)(C(C)C)C(C)C)N3C(=O)[C@]4(C(C)=O)O[C@]23[C@H]2C(=O)N(C)C(=O)[C@H]24)c1`, the composite z-score was -0.46 in [1]; 0.395 in [2]; -0.021 in experiment [3]; 0.407 in [4]; 0.797 in experiment [5]; 0.143 in [6]. For the same molecule, the composite z-score in experiment [7] was 0.996; in experiment [9], 0.421; in experiment [10], -0.0618; in experiment [11], 1.49; in experiment [15], 0.622; in experiment [17], -0.0942. Besides, the composite z-score in experiment [18] was 1; in experiment [19], 1.13; in [20], -0.0175. Further, the z-score in experiment [8] was 0.165 (inactive); in experiment [12], 0.481 (inactive); in experiment [13], 1.38 (inactive); in experiment [14], 1.25 (inactive); in experiment [16] it was -1.11 (inactive).
In the case of `CCOC(=O)C[C@H]1[C@H](OC(=O)c2cc3ccccc3oc2=O)[C@@H](NC(=O)c2ccc3ccccc3n2)c2cc(OCCCO)ccc2N1C(=O)c1ccc2ccccc2n1`, the composite z-score is 1.37 in [1]; 0.14 in [2]; -0.0342 in [3]; 0.936 in experiment [4]; 0.114 in experiment [5]; -0.0114 in experiment [6]. In addition, the composite z-score in [7] was 1.06; in experiment [9], 0.787; in experiment [10] it was 0.177; in [11] it was 0.295; in [15], 0.648; in experiment [17], -0.0773. The values for the composite z-score in experiment [18], in experiment [19] and in experiment [20] were 1.03, 1.12 and 0.183, respectively. Further, the z-score in [8] is -0.21 (inactive); in experiment [12], -0.157 (inactive); in experiment [13], 0.291 (inactive); in experiment [14], -0.273 (inactive); in experiment [16], 1.5 (inactive).
For `COCCCNC(=O)[C@@H]1c2ccccc2C(=O)N(c2ccc(C)cn2)[C@H]1c1ccc(CO)cc1`, the composite z-score was 1.02 in experiment [1]; -1.72 in [2]; -0.294 in experiment [3]; -0.286 in experiment [4]; -1.58 in experiment [5]; 0.825 in experiment [6]. Besides, the composite z-score in experiment [7] was -0.54; in experiment [9], -0.939; in [10], -0.233; in experiment [11], -0.0842; in [15] it was 0.674; in [17], 0.0748. Moreover, the composite z-score is -1.73 in experiment [18], -0.502 in experiment [19] and -0.379 in [20]. Moreover, the z-score is 0.183 (inactive) in experiment [8]; 0.331 (inactive) in experiment [12]; -1.18 (inactive) in experiment [13]; -0.19 (inactive) in experiment [14]; -2.29 (inactive) in experiment [16].
In the case of `COCCOC(=O)N1C(=O)[C@@]2(c3cc(C#CC4(O)CCCCCC4)ccc31)[C@H](C(=O)NC[C@H](O)c1ccccc1)[C@H]1C(=O)O[C@H](c3ccccc3)[C@H](c3ccccc3)N1[C@@H]2c1ccc(OCCO)cc1`, the composite z-score is -0.38 in [1]; -0.166 in [2]; 0 in experiment [3]; 0.353 in [4]; 0.672 in [5]; 0.985 in experiment [6]. The composite z-score in experiment [7] is 1.14; in experiment [9], 0.409; in experiment [10], -0.0994; in experiment [11], 1.55; in experiment [15] it was 2.33; in experiment [17] it was -0.121. The composite z-score in [18] is 1.78; in experiment [19] it was 1.15; in experiment [20], -0.0978. Besides, the z-score in experiment [8] was 0.78 (inactive); in experiment [12], 1.94 (inactive); in experiment [13] it was 0.814 (inactive); in experiment [14] it was 5.65 (inactive); in experiment [16] it was 1.35 (inactive).
`C[C@H]1NC(=O)C([C@@H](C)OCc2ccccc2)NC(=O)[C@@]23C(=O)N[C@@H](Cc4ccccc4)C2[C@H](C)[C@@]2(C)O[C@H]2C3/C=C/CC/C=C/CNC1=O` (stereo not given in full): the composite z-score in experiment [1] was -0.0367; in [2], 0.245; in [3] it was 0.0304; in [4], 0.263; in [5], 0.258; in [6], -0.178. In addition, the composite z-score in experiment [7] was -0.248; in experiment [9], 0.114; in [10], 0.127; in [11], -0.1; in experiment [15] it was -0.147; in [17], -0.016. Also, the composite z-score in experiment [18] was 0.598; in experiment [19] it was -0.0089; in experiment [20] it was 0.0143. The z-score in experiment [8] is 0.428 (inactive); in [12], 0.607 (inactive); in [13] it was -0.657 (inactive); in experiment [14], 0.261 (inactive); in experiment [16], 2.13 (inactive).

The values are drawn from PubChem BioAssay.
